The structures appear in SMILES notation. “And” between values parts separate entries of the source, which are not always exact repeats. Equal values may be shown once. The source made the active and inactive calls. Unless noted, no rule for the calls is given here.

These results are taken from PubChem BioAssay.

Assay [1] in a line: circadian clock period modulators, cell-based, LOPAC library, luminescence reporter (AID 2774).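 Also: values are relative to mean of DMSO wells on each plate.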 The following applies: circadian reporter cells, at 7 µM, actives lie on both sides.
The test system of assay [2] is Hepatitis C virus NS3 helicase. The assay can be described thus: HCV NS3 helicase inhibitors, primary screen, biochemical, fluorescence polarization, LOPAC1280 library (AID 687035; in the data active = inhibition above about 37%). To be noted: Purified HCV NS3 helicase, Cy5-dT15 ssDNA binding fluorescence polarization; stronger effect = higher value; concentration not given here.
Assay [3] in a line: Cy5 fluorescence quenching or enhancement artefacts, artefact control for HCV NS3 helicase inhibitor project, biochemical, LOPAC1280 (AID 687037). The following applies: Cy5-DNA-NS3h complex fluorescence interference counterscreen.
In assay [4] the test system is Aerobactin synthetase IucA (Klebsiella pneumoniae). The experiment in a line: IucA aerobactin synthetase inhibitors, biochemical, Tocris library, absorbance (AID 1345561).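 Also: 100% = enzyme without compound and 0% = no enzyme.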 The following applies: purified IucA enzyme assay, absorbance (OD) read-out; stronger effect = lower value;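 tested at 8 µM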.
Assay [5] in a line: sensitizers of A549 cells to miR-34 induction, primary screen, imaging, A549 dox-inducible miR-34, nuclei and caspase counts (AID 1347080;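 active = compounds whose cell count with miR-34 switched on is under 0.7 times the count with it off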). The following applies: A549 miR-34 inducible, Hoechst nuclei count, 48 h.
The nature of assay [6]: phospholipid biosynthesis inhibitors in animal cells, primary screen, cell-based, LOPAC library, screen 4 (AID 1347384). The following applies: phospholipid biosynthesis inhibition screen, at 10 µM.
A short description of assay [7]: viability rescue of complex I mutant cybrids, primary screen, cell-based, galactose medium, ATP luminescence (AID 1645843;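 active = z-score of at least 1.8 in each of two replicates, scored against plate mean and spread of sample wells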;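 also: positive z means more ATP and so rescue of galactose-driven cybrid death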). The following applies: complex I mutant cybrid cells, 72 h, stronger effect = higher value.
The mark [8] stands for this setting: stronger effect = lower value, cell number ratio, induced over uninduced.
The mark [9] stands for this setting: measured here: relative caspase fold change +Dox/-Dox.
Setting [10] is: measured here: total cells with miR-34 induction, stronger effect = lower value.
Where [11] appears, read: measured here: total cells without miR-34 induction.

Take `COC(=O)C1=C(C)NC(C)=C([N+](=O)[O-])C1c1ccccc1C(F)(F)F` (stereo not given): the period change in assay [1] is 0.05 h (inactive). The inhibition in assay [2] was -5% (inactive). Besides, the fluorescence ratio (interference) in assay [3] is 0.9 (inactive). Moreover, the remaining activity in assay [4] was 124% (inactive). Also, the fold change in assay [5] (setting [8]) was 1.01 (inactive) and 1 (inactive) and 0.845 (inactive); in assay [5] (setting [9]) it was 1.21 and 1.49 and 0.884. Further, the cell count in assay [5] (setting [10]) was 9160 and 5080 and 7400; in assay [5] (setting [11]) it was 9050 and 5080 and 8750. Besides, in assay [6], the molecule was called inactive. Also, in assay [7], the z-score was -0.7 (inactive) and -0.625 (inactive).

As to `Cn1cc(C(=O)OCC2CCN(CCNS(C)(=O)=O)CC2)c2ccccc21`, the period change in assay [1] was 0.07 h (inactive). Further, the inhibition in assay [2] is -1% (inactive). Besides, the fluorescence ratio (interference) in assay [3] was 1 (inactive). Moreover, the remaining activity in assay [4] was 123% (inactive). Moreover, the fold change in assay [5] (setting [8]) is 1.06 (inactive) and 0.932 (inactive); in assay [5] (setting [9]), 1.51 and 0.946. Moreover, the cell count in assay [5] (setting [10]) is 9310 and 9140; in assay [5] (setting [11]), 8780 and 9810. In addition, in assay [6], the call was inactive. Further, the z-score in assay [7] was -0.825 (inactive) and -0.425 (inactive).

As for `Nc1ncnc2c1ncn2C1CCCO1` (stereo not given), in assay [1], the period change is -0.01 h (inactive). The inhibition in assay [2] is -1% (inactive). For the same molecule, in assay [3], the fluorescence ratio (interference) was 1 (inactive). The remaining activity in assay [4] was 110% (inactive). Also, the fold change in assay [5] (setting [8]) was 0.951 (inactive) and 0.846 (inactive) and 0.927 (inactive); in assay [5] (setting [9]), 1.64 and 1.08 and 0.781. In addition, the cell count was 9560 and 5440 and 8660 in assay [5] (setting [10]); 10100 and 6440 and 9350 in assay [5] (setting [11]). The outcome in assay [6] was inactive. In assay [7], the z-score is 0.435 (inactive) and -0.32 (inactive).

`CCn1c(=O)[nH]c2cc(Cl)c(Cl)cc21`: in assay [1], the period change is 0.01 h (inactive). For the same molecule, the inhibition in assay [2] was -2% (inactive). Moreover, the fluorescence ratio (interference) in assay [3] was 1 (inactive). Moreover, the remaining activity in assay [4] was 114% (inactive). In addition, the fold change in assay [5] (setting [8]) is 0.936 (inactive) and 0.878 (inactive); in assay [5] (setting [9]), 1.34 and 0.845. Also, the cell count in assay [5] (setting [10]) is 8830 and 7930; in assay [5] (setting [11]) it was 9440 and 9020. In assay [6], the call was inactive. Further, the z-score in assay [7] was 0.275 (inactive) and 0.885 (inactive).

As to `CCCc1c(-c2ccc(O)cc2)nn(-c2ccc(O)cc2)c1-c1ccc(O)cc1`, in assay [1], the period change is 0.165 h (inactive). Moreover, the inhibition in assay [2] was -1% (inactive). For the same molecule, the fluorescence ratio (interference) in assay [3] was 1 (inactive). Moreover, in assay [4], the remaining activity was 109% (inactive). Also, the fold change in assay [5] (setting [8]) was 1.09 (inactive) and 0.887 (inactive) and 1.03 (inactive); in assay [5] (setting [9]), 1.1 and 0.322 and 0.755. Besides, the cell count in assay [5] (setting [10]) was 8030 and 5050 and 7250; in assay [5] (setting [11]), 7380 and 5690 and 7020. For the same molecule, in assay [6], the outcome was inactive. Further, the z-score in assay [7] is 1.27 (inactive) and 1.6 (inactive).

In the case of `N[C@@H](CS(=O)O)C(=O)O`, the period change in assay [1] was 0.04 h (inactive). The inhibition in assay [2] was -5% (inactive). Besides, the fluorescence ratio (interference) in assay [3] was 0.9 (inactive). Moreover, in assay [4], the remaining activity was 124% (inactive). Besides, the fold change is 1.01 (inactive) and 0.998 (inactive) in assay [5] (setting [8]); 1.54 and 0.698 in assay [5] (setting [9]). Further, the cell count in assay [5] (setting [10]) is 10700 and 8340; in assay [5] (setting [11]), 10600 and 8360. The molecule was classed as inactive in assay [6]. For the same molecule, in assay [7], the z-score is 0.58 (inactive) and 0.25 (inactive).

As for `NCC(O)(CS(=O)(=O)O)c1ccc(Cl)cc1` (stereo not given), the period change in assay [1] is 0.035 h (inactive). Moreover, the inhibition in assay [2] was -2% (inactive). In assay [3], the fluorescence ratio (interference) is 1 (inactive). In addition, the remaining activity in assay [4] was 105% (inactive). Further, the fold change is 0.977 (inactive) in assay [5] (setting [8]); 2.17 and 0.803 in assay [5] (setting [9]). In addition, the cell count was 9480 and 8580 in assay [5] (setting [10]); 9700 and 8780 in assay [5] (setting [11]). The molecule was classed as inactive in assay [6]. The z-score in assay [7] is 0.265 (inactive) and -0.115 (inactive).

For `O=C(OCCN1CCOCC1)C1(c2ccccc2)CCCCC1`, the period change in assay [1] is -0.085 h (inactive). For the same molecule, the inhibition in assay [2] was -2% (inactive). In assay [3], the fluorescence ratio (interference) was 1 (inactive). Also, in assay [4], the remaining activity was 124% (inactive). The fold change in assay [5] (setting [8]) is 1.05 (inactive) and 1.02 (inactive); in assay [5] (setting [9]) it was 1.06 and 0.742. The cell count is 10700 and 8020 in assay [5] (setting [10]); 10200 and 7840 in assay [5] (setting [11]). Moreover, in assay [6], the result was inactive. For the same molecule, the z-score in assay [7] was -0.08 (inactive) and -0.97 (inactive).

For `Cc1nc2c(OCc3ccccc3)cccn2c1CC#N`, the period change in assay [1] was -0.02 h (inactive). In assay [2], the inhibition was 1% (inactive). Besides, the fluorescence ratio (interference) in assay [3] is 1 (inactive). For the same molecule, the remaining activity in assay [4] is 113% (inactive). For the same molecule, the fold change is 1.04 (inactive) and 0.99 (inactive) in assay [5] (setting [8]); 1.18 and 1.15 in assay [5] (setting [9]). Besides, the cell count in assay [5] (setting [10]) is 9420 and 8410; in assay [5] (setting [11]) it was 9080 and 8490. Moreover, the molecule was called inactive in assay [6]. In addition, in assay [7], the z-score is 1.07 (inactive) and 2.13 (inactive).

With `NC(N)=NC(N)=Nc1cccc(Cl)c1`, the period change in assay [1] was 0.15 h (inactive). In addition, the inhibition in assay [2] is -4% (inactive). For the same molecule, the fluorescence ratio (interference) in assay [3] was 1 (inactive). In addition, in assay [4], the remaining activity was 77.4% (inactive). The fold change in assay [5] (setting [8]) was 0.947 (inactive) and 0.85 (inactive); in assay [5] (setting [9]), 1.12 and 1.01. In addition, the cell count in assay [5] (setting [10]) is 10300 and 7530; in assay [5] (setting [11]), 10900 and 8860. Moreover, the molecule was called inactive in assay [6]. The z-score in assay [7] was -0.165 (inactive) and -0.935 (inactive).

Regarding `CC(C)NC[C@H](O)COc1cccc2[nH]ccc12`, the period change in assay [1] was 0.125 h (inactive). Further, in assay [2], the inhibition is -2% (inactive). Moreover, the fluorescence ratio (interference) in assay [3] was 1 (inactive). The remaining activity in assay [4] was 102% (inactive). The fold change in assay [5] (setting [8]) was 0.97 (inactive) and 0.927 (inactive); in assay [5] (setting [9]), 1.45 and 1.12. Besides, the cell count in assay [5] (setting [10]) was 9970 and 8970; in assay [5] (setting [11]) it was 10300 and 9670. The call in assay [6] was inactive. Further, the z-score in assay [7] is -0.095 (inactive) and -0.03 (inactive).

With `CN=c1nc(-c2ccccc2)n(-c2ccccc2)s1`, the period change in assay [1] is -0.055 h (inactive). Further, the inhibition in assay [2] was 8% (inactive). Moreover, the fluorescence ratio (interference) in assay [3] is 1 (inactive). The remaining activity in assay [4] was 118% (inactive). For the same molecule, the fold change in assay [5] (setting [8]) was 0.91 (inactive) and 0.922 (inactive); in assay [5] (setting [9]) it was 1.06 and 0.764. Moreover, the cell count is 3550 and 4090 in assay [5] (setting [10]); 3900 and 4440 in assay [5] (setting [11]). The outcome in assay [6] was inactive. The z-score in assay [7] is -1.38 (inactive) and -0.73 (inactive).

In the case of `CC(C)(C=O)Cc1cc(C(C)(C)C)c(O)c(C(C)(C)C)c1`, the period change in assay [1] is 0.05 h (inactive). Further, the inhibition in assay [2] was 0% (inactive). The fluorescence ratio (interference) in assay [3] is 1 (inactive). For the same molecule, the remaining activity in assay [4] was 125% (inactive). The fold change in assay [5] (setting [8]) is 1.05 (inactive) and 0.927 (inactive); in assay [5] (setting [9]), 1.79 and 0.718. Moreover, the cell count in assay [5] (setting [10]) is 9400 and 9850; in assay [5] (setting [11]), 8980 and 10600. Further, the molecule was classed as inactive in assay [6]. The z-score in assay [7] is -1.33 (inactive) and -0.18 (inactive).

Turning to `O=c1[nH]c2cc([N+](=O)[O-])c([N+](=O)[O-])cc2[nH]c1=O`, the period change in assay [1] was 0.075 h (inactive). Besides, the inhibition in assay [2] was -4% (inactive). Besides, the fluorescence ratio (interference) in assay [3] is 1 (inactive). In addition, the remaining activity in assay [4] was 109% (inactive). Further, the fold change in assay [5] (setting [8]) is 0.955 (inactive) and 0.937 (inactive); in assay [5] (setting [9]) it was 1 and 0.778. In addition, the cell count in assay [5] (setting [10]) was 9840 and 7960; in assay [5] (setting [11]) it was 10300 and 8490. Moreover, in assay [6], the result was inactive. Also, the z-score in assay [7] is -0.11 (inactive) and 0.22 (inactive).
